Test system: Vero E6 infected with SARS-CoV-2
Experiment: inhibition of SARS-CoV-2 cytopathic effect; higher = more antiviral protection, active = above 15
Conditions: 48 h

Measured: inhibition of SARS-CoV-2 cytopathic effect

Cc1nc(-c2cccnc2)sc1C(=O)Nc1ccccc1-c1cn2c(CN3CCOCC3)csc2n1
inactive: 1 nM -1.3% | 8.33 nM 1.11% | 100 nM 1.74% | 833.33 nM 0.18% | 10000 nM -2.05%

COc1cc2c3cc1Oc1cc(ccc1O)C[C@@H]1c4c(cc(OC)c(O)c4Oc4ccc(cc4)C[C@@H]3N(C)CC2)CC[N+]1(C)C [tubocurarine]
inactive: 1 nM -3.23% | 8.33 nM -3.95% | 100 nM -2.68% | 833.33 nM 0.38% | 10000 nM 1.45%

CC(C)(CC(=O)N1CCCC1)NCC(=O)N1C[C@@H](F)C[C@H]1C#N
inactive: 1 nM 1.83% | 8.33 nM 0.33% | 100 nM -0.99% | 833.33 nM -1.3% | 10000 nM -0.94%

Cc1cc(-c2ncc(CC(=O)Nc3ccc(-c4cnccn4)cn3)cc2C)ccn1
inactive: 1 nM -0.34% | 8.33 nM -0.01% | 100 nM -1.16% | 833.33 nM 1.44% | 10000 nM 2.89%

COc1ccc(S(=O)(=O)N2CCCN(S(=O)(=O)c3ccc(OC)c(OC)c3)CC2)cc1OC
inactive: 1 nM -2.26% | 8.33 nM -1.47% | 100 nM -0.96% | 833.33 nM -5.53% | 10000 nM 6.2%

CCCCCCOc1cc2c(cc1N(C)c1ncc(C(=O)O)cn1)C(C)(C)CCC2(C)C
inactive: 1 nM -1.61% | 8.33 nM 3.1% | 100 nM 3.71% | 833.33 nM 4.08% | 10000 nM 5.06%

COC(=O)[C@@H]1CC2=CC(=O)CC[C@]2(C)[C@@]23O[C@@H]2C[C@@]2(C)[C@@H](CC[C@@]24CCC(=O)O4)[C@H]13 [eplerenone]
inactive: 1 nM 0.06% | 8.33 nM 2.8% | 100 nM 0.3% | 833.33 nM 1.53% | 10000 nM 0.25%

Reference: the supplement of paper PMC13380429
